Compound activity as filed in PubChem BioAssay.
UGM FP inh: Mtb UDP-galactopyranose mutase inhibition; P9WIQ1; purified UGM, fluorescence polarization probe displacement; inhibition, % at 10 µM; hit rate 0.06% among 320,000; in the data active means inhibition above about 10%, passing the limit was not always enough
Target sequence (P9WIQ1 whole entry, looked up): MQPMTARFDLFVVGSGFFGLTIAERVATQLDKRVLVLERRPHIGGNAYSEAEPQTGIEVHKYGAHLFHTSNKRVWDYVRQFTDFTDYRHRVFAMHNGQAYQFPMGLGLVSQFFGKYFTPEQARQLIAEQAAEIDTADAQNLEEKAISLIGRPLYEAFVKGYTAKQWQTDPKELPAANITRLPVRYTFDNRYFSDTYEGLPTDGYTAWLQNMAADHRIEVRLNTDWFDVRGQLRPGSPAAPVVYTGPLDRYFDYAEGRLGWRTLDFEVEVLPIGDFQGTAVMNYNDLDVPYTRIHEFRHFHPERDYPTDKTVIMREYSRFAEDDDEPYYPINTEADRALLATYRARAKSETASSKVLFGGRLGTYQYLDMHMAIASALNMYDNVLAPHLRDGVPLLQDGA
GDH-TPI counter-1: counter-screen for M. tuberculosis FBA inhibitors: GDH-TPI coupled enzymes. GDH-TPI coupled enzyme counterscreen, NADH absorbance. inhibition, % at 4.8 µM. hit rate 1.2% among 360,000. AID 588335; in the data active means inhibition above about 30%;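 further: 0% = DMSO wells and 100% = wells lacking the enzyme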
Mtb FBA inh: inhibitors of M. tuberculosis fructose-bisphosphate aldolase; hit rate 2.3% among 360,000; P9WQA3; inhibition, % at 1 µM; purified M. tuberculosis FBA, fluorescence read-out;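 further: 0% = vehicle and 100% = reference inhibitor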
FadD28 FP inh: M. tuberculosis FadD28 bisubstrate binding inhibition | inhibition, % at 12.5 µM | FadD28 bisubstrate probe binding, fluorescence polarization | hit rate 0.22% among 360,000 | AID 588549; in the data active means inhibition above about 8.5%, passing the limit was not always enough
Rv3671c protease: inhibitors of M. tuberculosis serine protease Rv3671c; P9WHR9; inhibition, % at 5.96 µM; hit rate 0.048% among 320,000; in the data active means inhibition above about 38%;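 further: extracellular domain of Rv3671c used as enzyme; 0% = enzyme with DMSO and 100% = no enzyme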
Mtb hypoxia rep: Mtb hypoxia fluorescent reporter inhibition; M. tuberculosis hypoxia-regulated fluorescent reporter, fluorescence; fluorescence inhibition, % (no concentration beside the values); hit rate 0.1% among 300,000; in the data active means fluorescence inhibition mostly above about 23%, no sharp cut-off; inactive means mostly below about 17%
Mtb FBA confirm: Mtb FBA inhibition, confirmed. AID 651616. shares compounds with Mtb FBA inh. purified M. tuberculosis FBA, fluorescence read-out. hit rate 78% among 5,600. inhibition, % at 1 µM;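 further: 0% = vehicle wells and 100% = reference inhibitor wells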
GDH-TPI counter-2: GDH-TPI inhibition counter-screen for FBA inhibitors | shares compounds with Mtb FBA inh | GDH-TPI coupled enzyme counterscreen, fluorescence | inhibition, % at 1 µM | hit rate 81% among 5,600 | AID 652141; in the data active means inhibition above about 10%
The depositor's hits bear a star; . = no result shown; + = active, no number. The list is not random: actives were taken first. Their share in the collection is about 3.5%. Unless noted, no stated cut-off is given here; in the data, active means inhibition above about 27%; inactive means the rest.

SMILES	UGM FP inh	GDH-TPI counter-1	Mtb FBA inh	FadD28 FP inh	Rv3671c protease	Mtb hypoxia rep	Mtb FBA confirm	GDH-TPI counter-2
CC(=NNc1nc2ccccc2[nH]1)c1ccc2c(c1)OCCO2	.	.	.	.	.	-15	.	.
O=C(COc1ccc2c(c1)C(=O)CC1(CCCCC1)O2)NCc1ccccn1	-1	14	38*	-1	2	7	82*	58*
COc1cc2c(ccc3cc(OC)c(OC)c(O)c32)cc1O	2	-1	6	4	-1	.	.	.
CCN(CC)CCN(Cc1cc2cc3c(cc2[nH]c1=O)OCO3)C(=S)NCc1ccco1	0	9	35*	-5	0	4	6	-1
COc1cc2cc(CN(Cc3nnnn3Cc3ccccc3)CC3CCCO3)c(=O)[nH]c2cc1OC (centres undefined)	.	0	35*	-2	.	-2	136*	144*
COC(=O)CN1C(=O)C2C(C)C3=C4C(CC(C(=O)OC)=CC(C(=O)OC)C4[C@](C)(NC(=O)c4ccccc4)C3=O)C2C1=O (some centres undefined)	.	.	.	.	.	9	.	.
COC(=O)c1ccccc1NCCO	-1	9	109*	-4	8	14	67*	55*
CCN1CCN(c2cc(=O)n3ccccc3n2)CC1	6	13	7	0	2	5	.	.
CCc1ccc(C2CC=C(C(=O)O)C(c3ccccc3)N2S(=O)(=O)c2ccc(C)cc2)cc1 (centres undefined)	.	.	.	.	.	3	.	.
Cc1c(Cc2ccccc2)c(=O)oc2cc(OCc3nn[nH]n3)ccc12	1	18	83*	-10	-5	.	3	1
COc1ccc(/C=N/n2c(=O)[nH]c3c([nH]c4ccc(C)cc43)c2=O)cc1CN1CCOCC1	.	14	93*	-1	.	.	127*	101*
O=c1oc2ccccc2cc1-c1ccc(O)cc1O	-1	23	3	1	0	-4	.	.
COc1ccc(-c2cc(C(=O)N3CCN(c4ccccc4)CC3)c3ccccc3n2)cc1	2	14	30*	1	5	-4	4	-8
O=C(CNC(=O)c1ccc2c(c1)OCCO2)NN=Cc1ccc([N+](=O)[O-])cc1	.	.	.	.	.	-1	.	.
O=C1C2C(C(=O)N1N=Cc1cccc([N+](=O)[O-])c1)C1C=CC2C12CC2 (centres undefined)	.	.	.	.	.	4	.	.
N#CCSc1nc2cc(C(=O)N3CCCC3)ccc2c(=O)n1Cc1ccccc1	2	10	-1	-1	8	.	.	.
NC(=O)N/N=C/c1ccc2cccc(OCc3ccccc3)c2n1	0	14	57*	-3	-9	.	173*	138*
COc1ccc(-c2cc3c(c4c2ccn4C)C2CCC3O2)cc1OC (centres undefined)	.	.	0	0	.	.	.	.
COC(=O)Nc1nnc(-c2ccncc2)s1	-1	19	108*	0	-3	2	59*	56*
CCOC(=O)CSc1ccc2ccccc2n1	-1	2	4	0	1	4	.	.
COc1ccc(C=Nn2c(-c3cc(C)[nH]n3)n[nH]c2=S)cc1	.	.	.	.	.	11	.	.
COc1cc(C#Cc2c(C=O)n(C)c3ccccc23)cc(OC)c1	2	15	6	-1	3	.	.	.
Cc1ccccc1CC(=O)Nc1ccc2c(c1)c(=O)n(C)n2-c1ccccc1F	.	13	104*	-2	.	.	82*	72*
COc1ccc2oc(=O)c(-c3nc(C)cs3)cc2c1	-4	13	35*	-1	3	6	111*	78*
Cc1ccc2nc(-c3ccc(NC(=O)CSc4nccc(=O)[nH]4)cc3)sc2c1	1	24	53*	-2	-110	.	+	+
SMILES	UGM FP inh	GDH-TPI counter-1	Mtb FBA inh	FadD28 FP inh	Rv3671c protease	Mtb hypoxia rep	Mtb FBA confirm	GDH-TPI counter-2
CCN(CC)CC(=O)Nc1cc(N(C)C)nc2ccccc12	-2	38*	36*	-2	1	4	30*	26*
CCOC(=O)CCc1c(C)nc2c(c(C)nn2-c2ccc(C)cc2)c1C	4	0	8	1	1	-4	.	.
COc1cccc(COc2ccc3c(C)c(Cc4ccccc4)c(=O)oc3c2)c1	-4	24	3	0	-12	.	.	.
Nc1nc2c(c(=O)[nH]1)CN(Cc1ccccc1)CC2	-1	20	53*	-1	12	-1	108*	99*
COc1ccc(-c2sc3ccccc3c2C#CCO)cc1	-1	8	17	0	-21	.	.	.
CCCOc1ccc(-c2cn3ccccc3n2)cc1	1	3	30*	-2	-1	12	55*	38*
CCc1ccc(NC(=O)NNC(=O)c2cc3ccccc3cc2O)cc1	2	13	4	-2	0	-5	.	.
COc1ccc(-c2ccc(C(=O)NCc3ccc(F)c(F)c3)c3occc23)c(C)c1	.	4	10	-3	.	.	.	.
Cn1ccc2c(-c3ccc(CO)cc3)cc3c(c21)C1CCC3C1 (centres undefined)	.	.	81*	4	.	.	+	+
CCCCCCC(=O)N1CC=CC(c2ccc(OC)cc2)N(Cc2ccc(F)cc2)C(=O)C1 (centres undefined)	.	.	.	.	.	18	.	.
Clc1ccc(N2N=C(c3cccs3)CC2c2ccco2)cc1 (centres undefined)	0	3	81*	-2	2	.	82*	55*
COc1cc(NC(=O)COC(=O)CON=C(C)c2ccc3c(c2)OCO3)cc(OC)c1OC	.	.	.	.	.	-2	.	.
CCSc1nnc(-c2ccc(S(=O)(=O)N3CCOCC3)cc2)n1C	2	10	30*	-2	-1	-3	+	+
CCCOc1ccc2ccccc2c1C=Nn1c(C)nnc1-n1nc(C)cc1C	.	.	.	.	.	12	.	.
CCc1cc(=O)oc2cc(OCC(=O)N3CC[C@@]4(O)CCCC[C@H]4C3)ccc12	-3	28	30*	0	0	.	64*	48*
COc1cc2c(C#N)c(N3CCN(C)CC3)nc(N)c2c(N)n1	-1	14	81*	2	-16	-5	+	+
COc1ccc(S(=O)(=O)N2CCN(Cc3ccc(OC)c(OC)c3)CC2)cc1	-2	7	29*	-1	-4	4	40*	42*
Clc1ccc(-c2nc3ccccc3[nH]2)cn1	1	3	72*	-5	-5	17	97*	84*
CCOC(=O)c1cnc2c(C(=O)OCC)cnn2c1N	0	-8	6	-3	4	-10	.	.
CC(CC(=O)Nc1ccc(C)c(Cl)c1)=NNC(=O)c1ccco1	.	.	.	.	.	17	.	.
O=C(COc1ccc2c(c1)oc(=O)c1ccccc12)NC(Cc1ccc(Cl)cc1)C(=O)O (centres undefined)	-1	13	74*	-11	-22	.	186*	132*
O=C(O)c1ccccc1NCCO	1	7	48*	-5	9	4	138*	123*
Cc1cccn2c(=O)cc(COC(=O)C(C)Oc3ccccc3)nc12 (centres undefined)	1	4	4	-1	-4	0	.	.
O=C(NN=Cc1ccccc1[N+](=O)[O-])c1ccc2nc[nH]c2c1	.	.	.	.	.	-2	.	.
COc1cc(/C=C2/S/C(=N/S(=O)(=O)c3ccccc3)NC2=O)c([N+](=O)[O-])cc1OC	-4	26	-5	4	-4	-1	.	.
N#CCC(=O)NN=Cc1ccccc1OC/C=C/c1ccccc1	.	.	.	.	.	4	.	.
